According to ChEMBL document CHEMBL4513216, “Probing the Open Global Health Chemical Diversity Library for Multistage-Active Starting Points for Next-Generation Antimalarials” (ACS Infect Dis, 2020):
In all, about 69,000 compounds went through this assay and about 8,600 (12%) showed an effect of 50% or more. This is one part of a sample in which strong results are shown more often than they occur.

These compounds were tested on Plasmodium berghei (assay: Screen against P. berghei liver stage (PbLuc), transformed with Luciferase, at 10uM). Settings: tested at 10 uM.
Format: functional, HepG2

Structure (SMILES) | INHIBITION [%]
CN(CC1CCOC1)c1ccc(Br)cn1 (centres undefined) | 44.2
N#Cc1cccnc1OC1CCN(S(=O)(=O)c2ccc(Br)cc2)CC1 | 50.4
Cc1cnn(CC2CCCCN2CC(=O)NCc2ccccn2)c1 (centres undefined) | -4.74
O=C(c1ccncn1)N1CCC[C@]2(C[C@H](Oc3ncccc3F)CO2)C1 | -10.3
CC(CCc1ccccc1)NC(=O)CNCCCN1CCOCC1 (centres undefined) | 32.7
Cc1[nH]nc(CCC(=O)NCC2CCCN(C3CCCC3)C2)c1C (centres undefined) | 41.6
CC1=NN(CC(=O)N2CC[C@@H]3[C@@H](CCC(=O)N3CC(C)C)C2)CC1 | 56.7
CN(C)Cc1cnc2n1CCN(C(=O)C1CC=CC1)CC2 | 36.9
Cc1ccc(N2CCCC(c3[nH]ncc3Cc3ccccc3)C2)nn1 (centres undefined) | 47.2
Cc1cc(CCC(=O)N(C)C)nc(C2CCCCN2)n1 (centres undefined) | 26.3
O=C(NCCCN1CCOCC1)c1ccc(Cl)cc1Cl | -4.52
O=C(c1ccnnc1)N1CCc2ncnc(C3CCOC3)c2CC1 (centres undefined) | 38.1
O=C1[C@@H]2CN(Cc3cc4ccccc4o3)C[C@]2(C(=O)O)CN1CC1CC1 | 79.8
Cc1ncsc1C(=O)NC1CCN(CCCC#N)CC1 | 33.7
Cc1nc(CN2C[C@@H]3CCCO[C@@H]3[C@H](NC(=O)CC3CC3)C2)cs1 | 47.9
CC(=O)N(Cc1noc(C2CC2)n1)C1CCN(CC2CCOCC2)C1 (centres undefined) | 56.6
CC(C)C(C(=O)N1CCN(Cc2cscn2)CC1)n1cncn1 (centres undefined) | -7.71
CCc1c(O)nc(SCC(=O)N(CC)CC)n(C(C)CC)c1=O (centres undefined) | 29
CC(C)NC(=O)[C@H]1C[C@@H]2[C@@H](C1)OCCN2Cc1nccs1 | 16.9
Cc1ncc(S(C)(=O)=O)c(N(C)CCCc2cnn(C)c2)n1 | 29.1
COCC(=O)N1CCC2(CCN(Cc3ccc(C)cc3)CC2)CC1 | 10.5
Cc1nnc([C@]23COC[C@H]2CN(Cc2cnn(C)c2)C3)o1 | 23.1
COCCNC(=O)CN(C)Cc1ccc(F)cc1Cl | 52.2
Cc1nc(-n2nc(-c3cccs3)cc2N)[nH]c(=O)c1C | 50.9

Structure (SMILES) | INHIBITION [%]
O=C(COC[C@@H]1CC[C@H]2[C@H](CCN2Cc2ccco2)O1)N1CCCC1 | -54.9
CCN1CCCN(S(=O)(=O)c2cnc3onc(C)c3c2)CC1 | 15.5
Cn1ncc2c1C(COCC1CC1)N(Cc1ccoc1)CC2 (centres undefined) | -29.3
COc1ccc(Nc2nc3c(C)nn(C)c3c(=O)n2C)c(C)c1 | 29
Cc1oncc1C(=O)N[C@@H]1CN(c2ncccn2)C[C@@H]2CCCO[C@@H]21 | -34.7
CNC(=O)c1c(C)cccc1NCc1nnc(C2CC2)o1 | 24.3
CN(C)c1ccc(C(=O)N2CCC(c3cc4cnccc4[nH]3)CC2)cc1 | 51.75
CC(C)Oc1ncccc1CNC(=O)N1CCSCC1 | 9.14
Cc1nc(C)n(C2CCCN(C(=O)CCn3cncn3)C2)n1 (centres undefined) | 14.9
COCc1ncn2c1CN(S(=O)(=O)c1cccc(OC)c1)CC2 | 62.4
N#Cc1c2n(c3c(N)ncnc13)CCCCC2 | 44.4
COc1ccc(C2Nc3ccccc3N=C3CNC(=O)C32)cc1OC (centres undefined) | 10.4
COCCN(Cc1ccc(F)cc1Cl)C(=O)c1ccccn1 | 52.4
Cc1ccc(NC(=O)Cn2cc(I)cn2)cc1 | 23.2
O=C(c1cccnc1)N(Cc1ccncc1)C1CC1 | 14.8
COCc1cnc2n1CCN(C(=O)c1cnc3ccccc3c1)C2C (centres undefined) | 11.3
Cn1ncc2c(NC3CCC(N)CC3)nc(C(C)(C)C)nc21 (centres undefined) | 40.5
CCCc1nc(C)c(C(=O)NCCN2CCOCC2)s1 | -65.3
CN(C)C(=O)N1CCC2(CCCN(CCOc3ccccc3)C2)C1 (centres undefined) | -44.2
CC(C)c1cc(C(=O)NCCc2nc3c(s2)CCC3)n(C)n1 | 89.6
CCOC(=O)CCN(Cc1cccnc1)C(=O)c1cc(Cl)c[nH]1 | 57.5
Cc1c(-c2cccs2)nn2c(=O)c3c([nH]c12)CN(C(=O)C1CC1)C3 | 43.7
O=C(CC1CCN(c2ncnc3ccccc23)CC1)N1CCCC1 | 53.2
CSCc1ccc(N(C)CC2CCCN(C(C)C)C2)nc1 (centres undefined) | -43.1

Structure (SMILES) | INHIBITION [%]
c1ncn(CC2CN(Cc3nc(-c4ccsc4)no3)CCO2)n1 (centres undefined) | -3.165
CN(C)C(=O)N1CCC2(CC1)CNc1ccc(F)cc12 | 49.1
c1ccc(CN2CC[C@]3(C[C@@H](Oc4ccccn4)CO3)C2)nc1 | 31.3
O=C1NCCN1C1CCN(Cc2ccccn2)CC1 | -14.2
CCCn1cnc2c(cnn2-c2cccc(C)c2C)c1=O | -70.6
CCc1ncc(C(=O)N2CCCC2Cn2cccn2)s1 (centres undefined) | 49.8
Cn1c(=O)n(C)c2nc(Br)c(CC(=O)c3ccccc3)n2c1=O | 37.3
CN(C)C1(CNC(=O)Cc2ccc(F)cc2)CCOCC1 | -21.8
Cc1nn2cnnc2c(C)c1CCC(=O)Nc1nnc(C(C)C)s1 | -23.5
O[C@@H]1C[C@H]2CN(CC3CCCCC3)[C@H](Cc3ccccc3)CN2C1 | 16.2
N#CCSCCCN1CCCC(C(=O)N2CCCCCC2)C1 (centres undefined) | 35.5
CC(C)OC[C@H]1CCC[C@]12CN(C(=O)C1CCOCC1)CCO2 | 27.6
O=C(c1cnc(Cc2c(Cl)cccc2Cl)nc1O)N1CCNCC1 | 43.9
CCc1ncc(C(=O)NCCNC(=O)Cc2ccc(F)cc2)s1 | -49.7
Cc1cc2c(N3CCC(N(C)CCc4cnn(C)c4)CC3)ncnc2s1 | 51.2
CCN1CCN(Cc2nc(Cc3ccccc3)n[nH]2)CC1 | -7.17
CN1CC(=O)N(C2CCNCC2)Cc2c(NCC(C)(C)C)ncnc21 | 47.4
Cc1cnn(CC2CCCN2C(=O)c2csc(C3CC3)n2)c1 (centres undefined) | -23.9
Cc1nc(C2CCN(C)CC2)cc(N2CCOc3ccc(Cl)cc3C2)n1 | 94.3
CC(C)n1cc(CN2CCCN(C(=O)CC3CCCO3)CC2)cn1 (centres undefined) | -4.94
CNC(=O)[C@H]1C[C@H]2CN(Cc3ccc(C)cc3)C[C@@H]1O2 | 9.65
CC(=O)N1CCOC(c2c(C(=O)O)sc3ccccc23)C1 (centres undefined) | -9.51
Cc1ccc(C2CSCCN2C(=O)c2cnsn2)o1 (centres undefined) | 8.46
C=C(C)COc1cccc(CNCCc2nc(N)cc(O)n2)c1 | 52.6

Structure (SMILES) | INHIBITION [%]
CC(C)c1nc(CN(C)C(=O)c2ccc3c(c2)OCC(=O)N3)cs1 | -19.9
Cc1ccc(NC(=O)[C@H]2C[C@H](C(=O)O)CN(CC(C)C)C2)cn1 | 11.2
N#CCCN(CC1CC1)Cn1cc(Cl)cn1 | 13.3
Cc1ccc(CN2CCCC3(CCC(=O)N3)CC2)s1 (centres undefined) | -19.6
CCC(c1ccccc1)N1CCN(C(=O)c2cc(C(N)=O)c[nH]2)CC1 (centres undefined) | -23.1
O=C(c1ccncc1F)N1CCc2ncnc(N3CCOCC3)c2CC1 | 5.44
CCCNC(=O)Cn1c(-n2nc(C)cc2C)nc(CCC)cc1=O | 54.2
CC(C)N1CCC2(CC1)C(=O)N(CCN(C)C)c1ccccc12 | 49.4
Cc1ccc(CN2CC[C@H](c3nnc(-c4ccco4)o3)C2)cc1 | -33
Cc1cc(S(=O)(=O)NCC(C)(O)CN(C)C)c(F)cc1F (centres undefined) | 36.5
Cc1cc(C)n(CC(=O)N2CCC(c3ccn4nccc4n3)CC2)n1 | 19.5
CC(C)n1nccc1NC(=O)NCCc1nc2ccc(F)cc2n1C | 73.6
N#Cc1ccc(C(=O)N2CC[C@H]3[C@H]2CCN3CC2CCOCC2)cc1 | -13.4
Cc1csc(N2CCCN(C(=O)CCNc3ncccn3)CC2)n1 | 7.12
Cc1ccccc1C1CCN(CCNC(=O)CS(C)(=O)=O)C1 (centres undefined) | 36.9
CS(=O)(=O)c1cccc(C(=O)NCc2nc3cc(F)ccc3[nH]2)c1 | 64.5
FC(F)(F)CCc1ccnc(NCc2csc(N3CCOCC3)n2)n1 | 69
O=C(Cc1ccc2c(c1)CCC2)N1CCCC1Cn1cccn1 (centres undefined) | 2.79
CN(Cc1ccco1)C(=O)C1CCCc2ccccc21 (centres undefined) | 50.5
Cc1ccccc1-c1noc(-c2ccc(N(C)C3CCOCC3)nc2)n1 | 83.2
CN(C)C(=O)c1cc(-c2ccncc2)[nH]n1 | -8.28
O=C(NCCN1CCOCC1)c1ccc(-c2ccccc2)[nH]c1=O | -14.1
c1ccc(-c2nc(CCNCc3cccnc3)co2)cc1 | 45.3
OC(c1ccccc1)C1CCN(Cc2csc(-c3ncccn3)n2)CC1 (centres undefined) | 59.8

Structure (SMILES) | INHIBITION [%]
N#Cc1c(-c2ccccc2)csc1N | 49.7
COCCS(=O)(=O)NC(C)c1cccc(C)c1C (centres undefined) | 48.2
CN(C)CCn1c2c(ccc1=O)CCN(Cc1cnn(C)c1)CC2 | -3.26
CN1C(=O)CC(C(=O)O)C12CCN(c1ccc3cccc(Cl)c3n1)CC2 (centres undefined) | -0.273
CCOC(=O)N1CCC(OC)c2ccccc2N(CC(=O)NC)C(=O)C1 (centres undefined) | 42.7
COCCCN1Cc2cccc(NC(=O)c3cc(F)cc(F)c3)c2C1 | 45.7
CCC1=N[C@@]2(CC[C@@H]3CN(C(=O)NCc4ccccc4)C[C@@H]32)C(=O)N1 | 50
O=C(NCC1CC[C@@H]2[C@@H]1OCCN2Cc1cccs1)c1ccco1 (some centres undefined) | 12.1
Cc1ccc(CC(=O)N2CCC(Nc3cccnn3)CC2)s1 | -58.0025
COC(=O)CCn1ccc(=O)c2ccc(OC)cc21 | -7.53
COc1cccc(CN(C)Cc2c(C)noc2C)c1OC | -6.61
Cc1ccc(C(=O)NCCCN2CCOCC2)c(Cl)c1 | -56.5
Cc1ccc(CN(Cc2ccccn2)C2CC(C)(C)NC(C)(C)C2)s1 | 37
Cc1cc(C)n(Cc2ccc(C(=O)N3CCOCC3(C)C)cc2)n1 | 27.9
COc1ccc(NC(=O)N(C)Cc2ccco2)cn1 | 0.705
CCC(C(=O)N(C)Cc1cc(COC)[nH]n1)n1cccn1 (centres undefined) | -29.2
O=C(CN1CCN(CC(O)C2CC2)CC1)NCc1ccccc1Cl (centres undefined) | 17.6
Cc1noc(C(C)N2CCN(Cc3ccco3)CC2)n1 (centres undefined) | 34.7
O=C(c1cc2c(s1)CCC2)N1CCN(c2cnccn2)CC1 | -8.66
COCCn1c2c(ccc1=O)CCN(C(=O)Cc1ccsc1)CC2 | 27.5
COc1cc(C)c(C(C)NC(=O)NCCCn2cncn2)cc1OC (centres undefined) | -19.4
Cc1nc(-c2ccccc2)cc2nn(CC(N)=O)c(=O)n12 | 28.6
CCN(CCn1cccn1)Cc1nc(-c2ccc(F)cc2)oc1C | 62.4
